Assay results: PubChem BioAssay (NCATS)
Inconclusive results are not listed. A number with no mark means an inactive call. The source made the active and inactive calls. Calls come from the whole dose curve; as a rule, active = well fitted cell-killing curve with a large enough effect; inconclusive = small, poorly fitted or top-dose-only effect, or effect the other way; inactive = no such curve, though single readings can be large or run the other way.

Experiments:
[1] = Viability qHTS for spleen associated tyrosine kinase inhibitor (SYKi) naive MV4-11 cells (AID 1963823); note: nearly all actives have a fitted effect of over 40% in size
How it was run: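 Viability of MV4-11 AML cells lacking prior SYK inhibitor exposure is scored by CellTiter-Glo luminescence following 72 hr compound incubation at 37 C, 5% CO2, seeded at 500 cells per well.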

[2] = Viability qHTS for spleen associated tyrosine kinase inhibitor (SYKi) drug resistant MV4-11 cells (AID 1963824); note: nearly all actives have a fitted effect of over 35% in size
How it was run: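 SYK-inhibitor-resistant MV4-11 AML cells were seeded at 500 per well onto compound and cultured 72 hours (37 °C, 5% CO2). CellTiter-Glo was then added, and after 10 min at room temperature, luminescence gave viability.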
Potency is the fitted concentration of half-maximal effect.

| Structure (SMILES) | Potency [1] | Potency [2] | viability (% of control) [1] | viability, % of control [2] |
| --- | --- | --- | --- | --- |
| Cc1ccccc1-c1cc(N2CCN(C)CC2)ncc1N(C)C(=O)C(C)(C)c1cc(C(F)(F)F)cc(C(F)(F)F)c1 | inactive | inactive | – | – |
| C=CC(C)(O)CC/C=C(\C)C(=O)O[C@@H]1[C@@H](O)[C@H](OC(C)(C=C)CC/C=C(\C)C(=O)O[C@@H]2O[C@H](CO)[C@@H](O)[C@H](O)[C@H]2O)O[C@H](CO)[C@H]1OC(=O)/C(C)=C/CCC(C)(O)C=C (stereo not given in full) | – | – | 87.6% [at 9.25 µM] | 77.6% [at 9.25 µM] |
| O=c1cc(NCCCN[C@@H]2CCOc3c(Br)cc(Br)cc32)[nH]c2ccsc12 | 10.3 µM (active) | 7.31 µM (active) | – | – |
| C=C1CC2[C@@]3(C)C=CC(=O)C(C)(C)C3=C(O)C(=O)[C@@]2(C)C2(C(=O)OC)C(=O)C(C)OC(=O)[C@@]12C (stereo not given in full) | 10 µM (active) | 10 µM (active) | – | – |
| Oc1cccc(C2NC(=S)Nc3cccc(F)c32)c1 (stereo not given) | 4.61 µM (active) | 2.91 µM (active) | – | – |
| CC(C)(O)CC(CO)NC(=O)CC(O)CC(=O)Cc1ccccc1 (stereo not given) | inactive | inactive | – | – |
| COc1cc(/C=C/C(=O)N2CCN(CC(=O)N3CCCC3)CC2)cc(OC)c1OC | inactive | inactive | – | – |
| CC1(C)CC[C@]2(C(=O)O)CC[C@]3(C)C(=CCC4[C@@]5(C)C[C@H](O)[C@H](O[C@@H]6O[C@H](CO)[C@@H](O)[C@H](O)[C@H]6O)[C@@](C)(CO)C5[C@H](O)C[C@]43C)[C@@H]2C1 (stereo not given in full) | inactive | inactive | – | – |
| O=C(Nc1ccc(-c2ccc(Cl)c(Cl)c2)cc1)C1=C(O)c2ccccc2S(=O)(=O)N1 | 20.6 µM (active) | 23.1 µM (active) | – | – |
| CC(C)CC(=O)c1c(O)cc2c(c1O)C(CC(C)C)C1=C(O2)C(C)(C)C(=O)C(C)(C)C1=O (stereo not given) | 8.93 µM (active) | 8.93 µM (active) | – | – |
